Source: PubChem BioAssay (National Center for Advancing Translational Sciences (NCATS))
In the library only some 19% were active in any assay of this set; here they are far more common.
IL1B secr inh: blocks inflammasome-driven IL-1 beta release. AID 743279. actives 4.7% (n = 360,000). activity change, % at 57.5 µM. THP-1 LPS/ATP IL-1B secretion, AlphaLISA, 16 h; active compounds read low; in the data active = activity change below about -50%; inconclusive = mostly about -30% to -49%
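THP-1 cells pretreated 1 hr with compounds (up to 57.5 uM final), then stimulated with LPS (250 ng/mL final) plus ATP (1.25 mM final); secreted IL-1B measured by AlphaLISA after 16 hr, decreased signal indicating inhibition.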
HT1080-NT tox: kills 2HG-producing HT-1080-NT fibrosarcoma cells; Potency, µM (titrated, usually from 46.1 µM), actives largely listed as cytotoxic; AID 686970; HT-1080-NT fibrosarcoma viability, CellTiter-Glo ATP luminescence, 48 h; actives 1.6% (n = 360,000);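 also: NT is the 2HG producing partner of a matched IDH1 knockdown line; nearly all actives have a fitted effect of over 55% in size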
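Luminescent CellTiter-Glo readout after 48 hours of compound exposure at 37 degrees C defined viability of HT-1080-NT cells. Activity was normalized to DMSO wells and cell-free media wells; concentration-response curves were fitted and assigned curve classes.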
HT1080 IDH1KD tx: kills HT-1080 cells with IDH1 knockdown; actives 2% (n = 360,000); AID 686971; HT-1080 IDH1 knockdown viability, ATP luminescence, 48 h; Potency, µM (titrated, usually from 46.1 µM), usual class: cytotoxic
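Assay cells: HT-1080 with IDH1 knockdown, 750 per well, RPMI/5% FBS. Exposure: 48 h at 37 °C following 2 h pre-incubation. Read: CellTiter-Glo luminescence; fitted concentration-response, curve class assigned.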
TDP1 cell CPT: growth inhibition of DT40 Tdp1-/-;hTDP1 cells with camptothecin (screen for TDP1 inhibitors); chicken DT40 Tdp1-/-;hTDP1 cells + 20 nM CPT, ATP luminescence, 48 h; Potency, µM (titrated, usually from 46.2 µM), usual class: inhibitors; actives 12% (n = 420,000); also: nearly all actives have a fitted effect of over 55% in size
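Cell growth measured by CellTiter-Glo luminescence after a minimum 48 h, 37 C compound exposure with 20 nM CPT in Tdp1-knockout DT40 cells stably expressing hTDP1, seeded 400/well; qHTS titration format.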
DT40 TDP1 no CPT: qHTS for Inhibitors of human tyrosyl-DNA phosphodiesterase 1 (TDP1): qHTS in cells in absence of CPT | Potency, µM (top dose mostly 46.2 µM), actives largely listed as inhibitors | DT40 Tdp1-/- hTDP1 cells, no CPT, ATP luminescence, 48 h | actives 15% (n = 420,000); also: nearly all actives have a fitted effect of over 55% in size
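Chicken DT40 Tdp1-/- cells stably complemented with human TDP1 were seeded at 400 cells/well with DMSO in place of 20 nM camptothecin. After compound pinning, cells grew at least 48 hr at 37 °C; viability read by CellTiter-Glo luminescence.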
Numbers stand for hits; - = inactive; ? = inconclusive; . = not tested or not shown; ! = a repeat was not active; [ ] = dose if it differs, or a comment. Unless noted, calls follow the shape of the dose curve; as a rule, active = well fitted curve in the direction sought with a large enough effect; inconclusive = small, poorly fitted or top-dose-only effect, or another doubt; inactive = no such curve, though single readings can be large; an effect the other way counts as inactive or inconclusive.

SMILES | IL1B secr inh | HT1080-NT tox | HT1080 IDH1KD tx | TDP1 cell CPT | DT40 TDP1 no CPT
O=C(NCC[C@H]1CC[C@H](NS(=O)(=O)c2ccc(F)cc2)[C@@H](CO)O1)c1ccc2c(c1)OCO2 | - | - | - | - | -
CCCCN(CCCC)c1ccc(C=Nc2ccc(/C=C/c3ccnc4ccccc34)cc2)cc1C | . | . | . | 11µM | 10µM
COc1ccccc1CN1C(=O)CN(C2CCCCCC2)C(=O)C1c1ccc(C)cc1 (centres undefined) | . | . | . | 16µM | 21µM
O=C(c1ccc2nc(N3CCCCC3)sc2c1)N1CCN(Cc2ccc3c(c2)OCO3)CC1 | - | - | - | ? | ?
COc1ccc(-c2c(Sc3ccccc3)c3cc(-c4ccc(OC)c(F)c4)ccc3n2C)cc1 | - | - | - | - | -
COC(=O)C1=C(C)NC(C)=C([N+](=O)[O-])[C@H]1c1ccccc1C(F)(F)F | . | . | . | ? | 11µM
CC(C)=CCC1=C(OCC(=O)O)C(=O)c2ccccc2C1=O | - | ? | ? | 23µM | 29µM
CCOc1ccc(NC(=O)C2CCN(c3nc4ccccc4[nH]3)CC2)cc1 | . | . | . | ? | 23µM
OC1C(O)C(O)C(O)C(O)C1O (centres undefined) | - | ? | - | 15µM! | ?
CCc1cccc2c(C(O)c3c[nH]c4ccccc34)c[nH]c12 (centres undefined) | . | . | . | 4.5µM | 11µM
O=C1CC(c2ccco2)Cc2[nH]c(=O)c(C(=O)Nc3ccccc3)cc21 (centres undefined) | . | . | . | ? | 10µM
C=CCN1C(=O)c2ccc(C(=O)OCC(=O)N(CC)c3c(N)n(Cc4ccccc4)c(=O)[nH]c3=O)cc2C1=O | - | -[9.24 µM] | - | - | -
CCN1CCN(C(=O)C2CCN(Cc3nc(-c4cccc(Cl)c4)oc3C)CC2)CC1 | ? | - | - | 21µM | 16µM
CN1OC[C@@H]2CN3C(=O)N(c4cccc5ccccc45)c4ccccc4[C@@H]3C[C@@H]21 | - | - | - | ? | ?
CCc1ccccc1NC(=O)CSc1nnc(-c2cc(OC)c(OC)c(OC)c2)o1 | . | . | . | - | -
CSc1nc2sc3c(c2c(=O)n1-c1ccc(C)c(Cl)c1)CCN(C(C)=O)C3 | . | . | . | ? | 15µM
CCn1nnc2cc(C(=O)Nc3ccc(C)c(Cl)c3)ccc21 | . | . | . | - | -
COc1cc(C(=O)Nc2ccc(S(=O)(=O)NC(C)(C)C)cc2)cc(OC)c1OC | - | - | - | - | ?
COc1cc(C(O)c2nc(-c3cccc(F)c3)cs2)ccc1F (centres undefined) | - | ? | - | ? | 18.4µM
Cc1ccc(C)c(N2CCN(C(=O)CCCN3C(=S)NC(C)(C)CC3C)CC2)c1 (centres undefined) | - | ? | ? | 18µM | 10µM
C=CCSC1=N/C(=C\c2sccc2C)C(=O)S1 | - | - | - | - | -
Cc1ccc(-c2nnc(SCC(=O)N/N=C/c3ccc(C)s3)n2-c2ccccc2)cc1 | - | ? | ? | ? | 18µM
CCCCN(CCCC)S(=O)(=O)c1ccc(NC(=O)c2ccc([N+](=O)[O-])cc2Cl)cc1 | - | - | ? | ? | 21µM
Cc1ccc(C(=O)Nc2ccc(Cc3ccncc3)cc2)cc1[N+](=O)[O-] | ? | - | - | 21µM | 21µM
CN(C)c1ncnc2ccc(-c3cccc(C#N)c3)cc12 | . | . | . | 26µM | ?
SMILES | IL1B secr inh | HT1080-NT tox | HT1080 IDH1KD tx | TDP1 cell CPT | DT40 TDP1 no CPT
O=C(O)c1cccc(Cn2c(Cl)c(/C=N/NC(=O)c3ccco3)sc2=O)c1 | - | - | - | - | -
CN(C)/C(=N\S(=O)(=O)c1ccccc1)c1ccccc1 | - | - | - | - | -
O=C(CN1C(=O)NC2(CCCCCC2)C1=O)NCCc1ccccc1 | - | -[9.24 µM] | - | - | -
CC1(C)CC(NC(=O)c2cccc([N+](=O)[O-])c2)CC(C)(C)N1 | - | - | - | - | -
Oc1c(C(c2cccs2)N2CCN(c3cccc(Cl)c3)CC2)sc2ncnn12 (centres undefined) | ? | - | - | ? | 23µM
CC1CC(C)CN(S(=O)(=O)c2ccc(C(=O)Nc3nnc(C4CC4)o3)cc2)C1 (centres undefined) | - | - | - | ? | ?
CSc1cccc(NC(=S)N2CCCN(Cc3ccc(F)cc3)C2)c1 | -52 | - | ? | ? | ?
O=C(NCc1ccccc1)C1CCCN1S(=O)(=O)c1ccc(Cl)cc1 (centres undefined) | - | - | - | ? | -
Cn1c(=O)c2cc(NC(=S)NC3CCCCC3)ccc2n1Cc1cccc(C(F)(F)F)c1 | - | - | - | ? | ?
Cn1cc(/C=N/n2cnc3sc4c(c3c2=O)CCCC4)c2ccccc21 | - | - | - | 13µM | 10µM
CCCN1CCC(NC(=S)Nc2cccc(Cl)c2Cl)CC1 | - | - | - | 18µM | ?
Cc1cc(-c2n[nH]c(=S)n2/N=C/c2c[nH]c3ccccc23)n[nH]1 | - | - | - | - | ?
COc1cc(-c2nc3cc(C)ccn3c2NC2CCCCC2)ccc1-c1ccc(C(C)=O)cc1 | ? | - | ? | 13µM | 7.3µM
COC(=O)c1sccc1NC(=O)CN(C)NS(=O)(=O)c1ccc(Cl)cc1 | - | ? | - | ? | 18µM
Cc1ccc2c(c1)c1c(c(=O)n(Cc3ccccc3)c(=O)n1Cc1cccc(C(F)(F)F)c1)n2C | . | . | . | ? | -
Cc1c(C(=O)NCCN(C)C)n(C)c(=O)c2ccccc12 | - | - | - | - | -
O=C(Nc1ccc(Oc2ccccc2)cc1)N[C@@H](Cc1ccccc1)C(=O)O | - | - | - | - | -
CN(C)CCCN(C(=O)c1sc2ccccc2c1Cl)c1nc2c(F)cccc2s1 | - | - | - | - | ?
COc1ccc(N2CCN(C(=O)c3cccc(F)c3)CC2)c([N+](=O)[O-])c1 | -52.5 | - | - | ? | ?
COc1cccc(/C=N/NC(=O)c2cnn(-c3ccccc3)c2N)c1 | - | - | - | ? | 21µM
COc1cccc(Cn2c(=O)c(-c3ccc(Cl)cc3)nc3cnc(OC)nc32)c1 | . | . | . | - | -
CCN(CC(=O)Nc1c(F)cccc1F)C(=O)C1CC(=O)N(c2ccccc2OC)C1 (centres undefined) | - | - | - | - | -
Cc1cc(C)cc(NC(=O)CCc2c(C)nn(-c3ccc(N4CCCCC4)nn3)c2C)c1 | - | - | - | ? | ?
CC(=O)N1c2c(cc(Br)cc2S(=O)(=O)N2CCN(c3ccccc3F)CC2)CC1C (centres undefined) | - | - | - | - | ?
CCOC(=O)/C=C1\CC(C(=O)OCC)Oc2c(OC)cccc21 (centres undefined) | - | - | - | ? | 23µM!
Cc1c(Cl)cccc1Nc1ncccc1C(=O)O | - | - | - | ? | ?
